Drawing on PubChem BioAssay (EPA / NIEHS), this text covers outcome and AC50 for four compounds.

Results filed as inconclusive are left out. Activity calls are given as the source filed them. The calls were made as follows, unless noted: active = hit-call score of the fitted dose curve at least 0.9, where 1 is the maximum; inactive = score below 0.9.

Read-out in test [1]: solute carrier (SLC22A1), SLC22A1 (gene 6580)
Kind of test: LTEA_HepaRG_SLC22A1: Life Technologies and Expression Analysis (LTEA) Assay for solute carrier (SLC22A1) using HepaRG (AID 2283524). The settings on record: mRNA level, 48 h; actives raise or lower the signal. The procedure, abridged:
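Transcript level of SLC22A1 quantified by qRT-PCR (normalized to three housekeeping genes) after 48 h chemical exposure of HepaRG cells, eight concentrations up to 100 µM, half-log steps, 0.5% DMSO vehicle. Gain or loss relative to DMSO fitted bidirectionally.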

Read-out in test [2]: Pyruvate Dehydrogenase Kinase 4 (PDK4), PDK4 (gene 5166)
Kind of test: LTEA_HepaRG_PDK4: Life Technologies and Expression Analysis (LTEA) Assay for Pyruvate Dehydrogenase Kinase 4 (PDK4) using HepaRG (AID 2283525). Conditions: mRNA level, 48 h; actives raise or lower the signal. Put shortly: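 Readout is qRT-PCR of PDK4 transcript, normalized to three housekeeping genes, with bidirectional fitting against 0.5% DMSO vehicle. Differentiated HepaRG cells were treated 48 h in serum-free induction medium, duplicate wells, eight-point half-log series topping at 100 uM.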

Read-out in test [3]: NAD(P)H dehydrogenase [quinone] 1 (NQO1), NQO1 (gene 1728)
The test is described as follows: LTEA_HepaRG_NQO1: Life Technologies and Expression Analysis (LTEA) Assay for NAD(P)H dehydrogenase [quinone] 1 (NQO1) using HepaRG (AID 2283526). Conditions: mRNA level, 48 h; actives raise or lower the signal. Put shortly:
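In this assay, gene expression is read by qRT-PCR after 48 h exposure of HepaRG cells to eight concentrations (max 100 uM, half-log) in 0.5% DMSO. Each chemical runs in duplicate, and activity is scored relative to vehicle.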

Read-out in test [4]: succinate dehydrogenase complex iron sulfur subunit B (SDHB), SDHB (gene 6390)
Kind of test: LTEA_HepaRG_SDHB: Life Technologies and Expression Analysis (LTEA) Assay for succinate dehydrogenase complex iron sulfur subunit B (SDHB) using HepaRG (AID 2283528). The settings on record: mRNA level, 48 h; actives raise or lower the signal. The procedure, abridged:
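HepaRG cells (~100,000/well, plated 48 h) exposed in duplicate for 48 h in serum-free induction medium to 8-point half-log series from 100 uM in 0.5% DMSO; mRNA by qRT-PCR normalised to ACTB, GAPDH, POLR2A; bidirectional fit versus DMSO.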

Read-out in test [5]: Signal transducer and activator of transcription 3 (Homo sapiens) (UniProt P40763)
The test is described as follows: LTEA_HepaRG_STAT3: Life Technologies and Expression Analysis (LTEA) Assay for Signal transducer and activator of transcription (STAT3) using HepaRG (AID 2283529). The settings on record: mRNA level, 48 h; actives raise or lower the signal. The procedure, abridged:
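STAT3 transcript quantified by qRT-PCR against three housekeeping genes (ACTB, GAPDH, POLR2A), fitted both directions relative to DMSO. HepaRG cultures exposed 48 h to eight half-log concentrations, top 100 uM, 0.5% DMSO, serum-free induction medium.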

Read-out in test [6]: solute carrier (SLCO1B1), SLCO1B1 (gene 10599)
Kind of test: LTEA_HepaRG_SLCO1B1: Life Technologies and Expression Analysis (LTEA) Assay for solute carrier (SLCO1B1) using HepaRG (AID 2283530). The settings on record: mRNA level, 48 h; actives raise or lower the signal. Put shortly:
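Differentiated human HepaRG cells, plated 48 h, switched to serum-free induction medium and exposed in duplicate for 48 h to 8 half-log concentrations (top 100 uM) in 0.5% DMSO. SLCO1B1 mRNA by TaqMan qRT-PCR, normalized to ACTB/GAPDH/POLR2A.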

Read-out in test [7]: sulfotransferase 2A1 (SULT2A1), SULT2A1 (gene 6822)
The test is described as follows: LTEA_HepaRG_SULT2A1: Life Technologies and Expression Analysis (LTEA) Assay for sulfotransferase 2A1 (SULT2A1) using HepaRG (AID 2283531). Conditions: mRNA level, 48 h; actives raise or lower the signal. The procedure, abridged: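 Differentiated human HepaRG cells in serum-free induction medium were exposed for 48 h to eight half-log concentrations (top 100 uM, 0.5% DMSO). SULT2A1 mRNA was measured by qRT-PCR, normalized to ACTB, GAPDH and POLR2A, and fitted bidirectionally against DMSO.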

Read-out in test [8]: Transforming Growth Factor (TGFA), TGFA (gene 7039)
The test is described as follows: LTEA_HepaRG_TGFA: Life Technologies and Expression Analysis (LTEA) Assay for Transforming Growth Factor (TGFA) using HepaRG (AID 2283532). Conditions: mRNA level, 48 h; actives raise or lower the signal. Put shortly: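 TGFA transcript quantified by qRT-PCR (Fluidigm arrays) against three housekeeping genes, after 48 hours chemical treatment of HepaRG cells. Top concentration 100 uM with half-log dilutions, 8 points, duplicates, 0.5% DMSO.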

Read-out in test [9]: TIMP1, TIMP1 (gene 7076)
The test is described as follows: LTEA_HepaRG_TIMP1: Life Technologies and Expression Analysis (LTEA) Assay for TIMP1 using HepaRG (AID 2283534). The settings on record: mRNA level, 48 h; actives raise or lower the signal. The procedure, abridged:
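Differentiated human HepaRG cells in serum-free induction medium were exposed 48 h to chemicals (8 half-log concentrations, top 100 uM, 0.5% DMSO). TIMP1 mRNA was quantified by TaqMan qRT-PCR, normalized to ACTB/GAPDH/POLR2A; bidirectional fit versus DMSO.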

Read-out in test [10]: Tumor necrosis factor receptor 1 (TNFRSF1A), TNFRSF1A (gene 7132)
The test is described as follows: LTEA_HepaRG_TNFRSF1A: Life Technologies and Expression Analysis (LTEA) Assay for Tumor necrosis factor receptor 1 (TNFRSF1A) using HepaRG (AID 2283535). The settings on record: mRNA level, 48 h; actives raise or lower the signal. The procedure, abridged:
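Differentiated human HepaRG cells were exposed in duplicate for 48 h in serum-free induction medium to eight concentrations (top 100 uM, half-log steps, 0.5% DMSO). TNFRSF1A mRNA was quantified by qRT-PCR, normalized to ACTB, GAPDH and POLR2A, then fitted bidirectionally against DMSO.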

Read-out in test [11]: Thyroid Hormone Responsive (THRSP), THRSP (gene 7069)
Kind of test: LTEA_HepaRG_THRSP: Life Technologies and Expression Analysis (LTEA) Assay for Thyroid Hormone Responsive (THRSP) using HepaRG (AID 2283536). The settings on record: mRNA level, 48 h; actives raise or lower the signal. The procedure, abridged: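 THRSP transcript quantified by Fluidigm qRT-PCR against three housekeeping genes after 48 h chemical exposure of HepaRG cells in serum-free induction medium; eight-point half-log series, top 100 uM, 0.5% DMSO vehicle, duplicate wells.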

Read-out in test [12]: Cellular tumor antigen p53 (Homo sapiens) (UniProt P04637)
The test is described as follows: LTEA_HepaRG_TP53: Life Technologies and Expression Analysis (LTEA) Assay for Tumor Protein P53 (TP53) using HepaRG (AID 2283537). The settings on record: mRNA level, 48 h; actives raise or lower the signal. The procedure, abridged: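 Differentiated HepaRG cells in serum-free induction medium exposed 48 h in duplicate to 8 half-log concentrations, top 100 uM, 0.5% DMSO. TP53 mRNA by TaqMan qRT-PCR (Fluidigm), normalized to ACTB, GAPDH, POLR2A; fitted bidirectionally versus DMSO.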

Read-out in test [13]: UDP glucuronosyltransferase (UGT1A1), UGT1A1 (gene 54658)
The test is described as follows: LTEA_HepaRG_UGT1A1: Life Technologies and Expression Analysis (LTEA) Assay for UDP glucuronosyltransferase (UGT1A1) using HepaRG (AID 2283538). The settings on record: mRNA level, 48 h; actives raise or lower the signal. The procedure, abridged:
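mRNA induction or loss of UGT1A1, by TaqMan qRT-PCR, in duplicate HepaRG wells after 48 h exposure to half-log dilutions topping at 100 uM; DMSO (0.5%) served as baseline.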

Read-out in test [14]: UDP glucuronosyltransferase (UGT1A6), UGT1A6 (gene 54578)
The test is described as follows: LTEA_HepaRG_UGT1A6: Life Technologies and Expression Analysis (LTEA) Assay for UDP glucuronosyltransferase (UGT1A6) using HepaRG (AID 2283539). Conditions: mRNA level, 48 h; actives raise or lower the signal. Put shortly:
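Human HepaRG cells were dosed for 48 h in serum-free induction medium with 0.5% DMSO vehicle, eight-point half-log series from 100 uM, in duplicate. UGT1A6 mRNA was measured by qRT-PCR, normalized to ACTB, GAPDH, POLR2A, and fitted bidirectionally against DMSO.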

Read-out in test [15]: X-box binding protein 1 (XBP1), XBP1 (gene 7494)
Kind of test: LTEA_HepaRG_XBP1: Life Technologies and Expression Analysis (LTEA) Assay for X-box binding protein 1 (XBP1) using HepaRG (AID 2283540). The settings on record: mRNA level, 48 h; actives raise or lower the signal. Put shortly: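 Differentiated human HepaRG cells in serum-free induction medium were exposed in duplicate for 48 h to eight half-log concentrations up to 100 uM in 0.5% DMSO. XBP1 mRNA was quantified by qRT-PCR, normalised to ACTB, GAPDH and POLR2A, with bidirectional fitting against DMSO.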

Test [16] is described as follows: LTEA_HepaRG_LDH_cytotoxicity: Cytotoxicity Assessment in the Life Technologies and Expression Analysis (LTEA) Assay (AID 2283563; active = hit-call score of the fitted dose curve at least 0.9, where 1 is the maximum;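 as to AC50: LDH activity released into spent culture medium as a marker of cell death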). Put shortly:
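Differentiated human HepaRG cells, plated 48 h beforehand, were switched to serum-free induction medium and exposed for 48 h to eight half-log concentrations (top 100 uM) in 0.5% DMSO. LDH was measured in spent medium; activity was fitted relative to DMSO vehicle.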

The nature of test [17]: TOX21_p53_BLA_p2_viability: Viability Assessment in the Tox21 HCT-116 p53 Agonism Beta-lactamase Assay, Phase 2 (AID 2283591; active = hit-call score of the fitted dose curve at least 0.9, where 1 is the maximum;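 also: compound exposure lasted 16 h at 37 °C; actives lower the ATP signal meaning cytotoxicity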). The procedure, abridged: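 Cytotoxicity readout: CellTiter-Glo ATP luminescence, 30 min at room temperature, after the beta-lactamase read. Cells were HCT116 exposed 16 h at 37C to compounds pin-transferred at 217-fold dilution from DMSO stocks.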

Read-out in test [18]: Nuclear factor erythroid 2-related factor 2 (Homo sapiens) (UniProt Q16236)
Kind of test: LTEA_HepaRG_NFE2L2: Life Technologies and Expression Analysis (LTEA) Assay for Nuclear factor erythroid 2-related factor 2 (NFE2L2) Transcription Factor using HepaRG (AID 2283527).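 As to outcome: TaqMan qRT-PCR transcript level normalised to ACTB GAPDH and POLR2A housekeeping genes.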 The settings on record: mRNA level, 48 h; actives raise or lower the signal. Put shortly:
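NFE2L2 transcript level was read by qRT-PCR (housekeeping ACTB/GAPDH/POLR2A normalisation) after 48 h chemical treatment of HepaRG in serum-free induction medium. Duplicate 8-point half-log curves, top 100 uM, 0.5% DMSO vehicle; up- or down-regulation fitted against vehicle.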

Read-out in test [19]: Transforming Growth Factor (TGFB1), TGFB1 (gene 7040)
The test is described as follows: LTEA_HepaRG_TGFB1: Life Technologies and Expression Analysis (LTEA) Assay for Transforming Growth Factor (TGFB1) Transporter using HepaRG (AID 2283533). The settings on record: mRNA level, 48 h; actives raise or lower the signal. The procedure, abridged:
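Differentiated human HepaRG cells in serum-free induction medium were exposed in duplicate for 48 h to eight concentrations (top 100 uM, half-log steps, 0.5% DMSO). TGFB1 mRNA was quantified by qRT-PCR, normalized to ACTB, GAPDH, POLR2A, and fitted bidirectionally against DMSO.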

Signal transducer and activator of transcription 3 (Homo sapiens), sequence (P40763 whole entry, looked up): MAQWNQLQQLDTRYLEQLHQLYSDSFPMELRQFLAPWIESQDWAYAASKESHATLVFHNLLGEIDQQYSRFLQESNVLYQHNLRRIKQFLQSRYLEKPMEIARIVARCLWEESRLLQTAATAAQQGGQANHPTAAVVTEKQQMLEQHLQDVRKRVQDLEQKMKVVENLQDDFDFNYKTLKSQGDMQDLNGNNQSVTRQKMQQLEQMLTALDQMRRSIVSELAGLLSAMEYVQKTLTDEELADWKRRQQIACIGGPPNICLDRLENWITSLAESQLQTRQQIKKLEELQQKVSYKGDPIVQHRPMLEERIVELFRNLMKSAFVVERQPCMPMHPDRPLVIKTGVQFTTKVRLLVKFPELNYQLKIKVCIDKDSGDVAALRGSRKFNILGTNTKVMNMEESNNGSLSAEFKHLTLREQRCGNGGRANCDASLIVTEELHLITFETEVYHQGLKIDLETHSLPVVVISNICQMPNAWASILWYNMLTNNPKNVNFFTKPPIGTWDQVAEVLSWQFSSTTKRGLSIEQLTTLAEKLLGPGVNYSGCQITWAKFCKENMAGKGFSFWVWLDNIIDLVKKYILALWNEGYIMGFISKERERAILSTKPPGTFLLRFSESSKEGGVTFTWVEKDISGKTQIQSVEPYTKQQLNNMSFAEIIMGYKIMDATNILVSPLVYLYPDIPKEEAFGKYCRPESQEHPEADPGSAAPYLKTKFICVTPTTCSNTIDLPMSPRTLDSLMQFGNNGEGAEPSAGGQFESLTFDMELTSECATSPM
Cellular tumor antigen p53 (Homo sapiens), sequence (P04637 whole entry, looked up): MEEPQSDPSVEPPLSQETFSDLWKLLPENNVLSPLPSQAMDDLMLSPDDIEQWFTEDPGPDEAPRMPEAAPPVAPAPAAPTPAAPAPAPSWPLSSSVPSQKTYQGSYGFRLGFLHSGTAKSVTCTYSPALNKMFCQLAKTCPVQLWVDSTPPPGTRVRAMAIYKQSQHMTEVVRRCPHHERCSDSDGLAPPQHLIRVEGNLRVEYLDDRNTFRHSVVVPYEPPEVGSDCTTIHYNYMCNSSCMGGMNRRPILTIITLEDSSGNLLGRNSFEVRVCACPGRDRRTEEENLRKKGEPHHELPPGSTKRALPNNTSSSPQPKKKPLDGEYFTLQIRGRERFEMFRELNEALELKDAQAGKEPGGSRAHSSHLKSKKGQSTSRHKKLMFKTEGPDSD
Nuclear factor erythroid 2-related factor 2 (Homo sapiens), sequence (Q16236 whole entry, looked up): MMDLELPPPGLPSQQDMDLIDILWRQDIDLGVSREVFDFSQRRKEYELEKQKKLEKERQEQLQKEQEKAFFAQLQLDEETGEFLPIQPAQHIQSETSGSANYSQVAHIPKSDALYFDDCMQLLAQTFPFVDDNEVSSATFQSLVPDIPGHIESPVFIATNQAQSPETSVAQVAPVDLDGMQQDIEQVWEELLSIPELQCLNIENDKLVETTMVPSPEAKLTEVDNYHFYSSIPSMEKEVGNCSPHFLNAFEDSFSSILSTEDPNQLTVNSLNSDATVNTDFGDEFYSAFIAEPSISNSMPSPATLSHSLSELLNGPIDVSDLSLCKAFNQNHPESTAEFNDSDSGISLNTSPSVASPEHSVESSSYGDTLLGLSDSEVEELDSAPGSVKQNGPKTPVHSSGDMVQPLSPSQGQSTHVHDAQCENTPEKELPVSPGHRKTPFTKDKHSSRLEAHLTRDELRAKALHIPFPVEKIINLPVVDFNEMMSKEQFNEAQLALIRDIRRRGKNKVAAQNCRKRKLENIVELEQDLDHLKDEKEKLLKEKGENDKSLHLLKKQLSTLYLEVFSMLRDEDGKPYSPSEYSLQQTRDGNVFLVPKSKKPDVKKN

As to `CC(C)(C)OOC(C)(C)CCC(C)(C)OOC(C)(C)C`, the compound was called inactive in [1], in test [2], in test [3], in test [4], in [5] and in test [6]. Also, the call in test [7], in test [8], in test [9], in [10], in test [11] and in [12] was inactive. The call in test [13], in [14], in test [15], in test [16] and in [17] was inactive.

Broadly, the AC50 is the concentration giving half of the maximal activity seen. Consider `Cc1ccc(N)c(N)c1`, for which the compound was called inactive in test [1], in [2], in test [3], in test [18], in test [5] and in test [6]. Also, the compound was classed as inactive in test [7], in test [8], in [19], in [9], in test [10] and in test [11]. Further, the compound was classed as inactive in test [12], in test [14], in [15], in test [16] and in test [17]. Moreover, the AC50 in test [13] was 50 µM (active).

Turning to `O=C(Nc1ccccc1)c1ccccc1I`, the AC50 in test [1] is 31.1 µM (active); in test [2] it was 9.92 µM (active); in test [18], 77.6 µM (active); in test [11], 27.1 µM (active); in test [13], 13.1 µM (active); in [15], 13.2 µM (active). Besides, in test [16], the AC50 was 40.5 µM (active). For the same compound, the outcome in [3], in [5], in test [6], in test [7], in test [8] and in test [9] was inactive. Also, the call in test [10] and in test [14] was inactive.

With `CN(C)[C@@H]1C(=O)C(C(N)=O)=C(O)[C@@]2(O)C(=O)C3=C(O)c4c(O)cccc4[C@@](C)(O)[C@H]3C[C@@H]12`, the call in test [2], in test [3], in test [18], in test [4], in test [5] and in test [6] was inactive. For the same compound, the result in test [7], in test [8], in test [19], in test [9], in test [10] and in test [11] was inactive. Moreover, the result in test [12], in test [13], in [14], in test [15], in test [16] and in test [17] was inactive.
